Test results published in PubChem BioAssay (NCI).
The panel holds about 79,000 compounds, 15% with a hit somewhere; the sample as a whole holds those more often. Values without a mark were called inactive. Cut-off read from the data, not from the text of the source: active = growth inhibition above about 70%; inactive = the rest.

Assay: NCI Yeast Anticancer Drug Screen. Data for the cln2 rad14 strain (AID 165);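 note: 0% = growth equal to vehicle treated cultures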
Conditions: S. cerevisiae cln2 rad14 strain, at 50.0 µM, stronger effect = higher value
Method in brief: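 cln2 rad14 yeast strain; compound exposure; growth inhibition read vs vehicle controls.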

Compared with `Cc1[nH]n(C(=O)c2ccc(Cl)cc2)c(=O)c1/C=C1\C(O)=CC(=O)c2ccccc21`, `Cc1cc(C)c(S(=O)(=O)c2cccs2)c(C)c1` is higher in growth inhibition: -19.6% for the first, -6.45% for the second.

Compared with `CCCCOC(OCCCC)C(OCCCC)OCCCC`, `O=C(OCc1ccccc1C1CSCSC1)c1cc(C(=O)OCc2ccccc2C2CSCSC2)c(C(=O)OCc2ccccc2C2CSCSC2)cc1C(=O)OCc1ccccc1C1CSCSC1` is higher in growth inhibition: -0.4% for the first, 1.65% for the second.

Assay: NCI Yeast Anticancer Drug Screen. Data for the bub3 strain (AID 167)
Conditions: S. cerevisiae bub3 mutant strain, at 50.0 µM, stronger effect = higher value
Method in brief: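 Yeast carrying a defined mutation is treated with each compound, and growth is compared with that of vehicle-exposed cells to give inhibition.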

First: O=C(O)/C=C/C(=O)Nc1ccc(Cl)cc1C(=O)c1ccccc1
Second: O=C(/C=C\c1ccc([N+](=O)[O-])cc1)c1ccccc1
The growth inhibition of the first is higher: 14.6% for the first, -3.6% for the second.

Compared with `c1ccc(CNCCN(Cc2ccccc2)Cc2ccccc2)cc1`, `CCN(C(=O)c1ccc([N+](=O)[O-])cc1)C(c1ccccc1)P(=O)(c1ccccc1)c1ccccc1` (centres undefined) is lower in growth inhibition: 30.4% for the first, 2.7% for the second.

Compared with `COc1ccc(OC)c(C(C)=O)c1`, `COc1ccc(/C=N\S(=O)(=O)c2ccc(OC)cc2)cc1` is higher in growth inhibition: -34.2% for the first, 2.2% for the second.

Compared with `CCO/C(C)=C(/C(C)=O)C(=O)NC1CCCCC1`, `CCOC(=O)/C(CC)=N\O` is lower in growth inhibition: -3.25% for the first, -4.45% for the second.

First: Fc1ccc(-c2cc(-c3ccc(F)cc3)cc(-c3ccc(F)cc3)c2)cc1
Second: Cc1[nH]n(C(=O)c2ccc(Cl)cc2)c(=O)c1/C=C1\C(O)=CC(=O)c2ccccc21
The growth inhibition of the first is lower: -8.15% for the first, 30.7% for the second.

Going from `O=[N+]([O-])c1ccc(C2ON2C2CCCCC2)cc1` (centres undefined) to `N=c1oc2ccc([N+](=O)[O-])cc2cc1C(=O)NCc1ccccc1`, the growth inhibition falls from -10.8% to -35.5%.

First: NCc1ccccc1F
Second: CC(O)CN1c2ccccc2Sc2ccc(Cl)cc21 (centres undefined)
The growth inhibition of the first is lower: -6.75% for the first, -4.9% for the second.

First: NC(CCC(=O)NC(CSCNC(=O)Nc1ccc(Cl)cc1)C(=O)NCC(=O)O)C(=O)O (centres undefined)
Second: NC(CCCC(N)C(=O)c1ccccc1)C(=O)c1ccccc1 (centres undefined)
The growth inhibition of the first is higher: -3.85% for the first, -11.3% for the second.

Compared with `O=C(O)CCNCCCCNCCC(=O)O`, `NCCCNCCCCNC(=O)C(O)NC(=O)CC(O)CCCCN=C(N)N` (centres undefined) is higher in growth inhibition: -22.6% for the first, -2.85% for the second.

Going from `O=C(N/N=C\c1cccnc1)Nc1ccc(N=Nc2ccccc2)cc1` to `O=C1OC(/C=C/c2ccccc2)=NC/1=C\C=C\c1ccccc1`, the growth inhibition falls from 11.9% to 6.15%.

First: CCOC(OCC)C(O)c1ccccc1 (centres undefined)
Second: O=C(CCC(O)c1ccccc1)c1ccccc1 (centres undefined)
The growth inhibition of the first is lower: -12.6% for the first, 0% for the second.

First: COC(=O)CC1(CC(=O)O)SCCS1
Second: COC(=O)C1=C(C)N(NC(N)=O)C2(N)N(NC(N)=O)C(C)=C(C(=O)OC)C12C#N (centres undefined)
The growth inhibition of the first is higher: 13.5% for the first, 2.55% for the second.

Compared with `Cc1cc2nc(NN)[nH]c2cc1C`, `Cc1cc(C)c(S(=O)(=O)c2cccs2)c(C)c1` is higher in growth inhibition: -26.4% for the first, 5.25% for the second.

First: CSc1nc(NC2OCC(O)C(O)C2O)cc(=O)n1C (centres undefined)
Second: COc1cc(CNc2nc3ccccc3n2Cc2ccccc2)cc(CN2CCOCC2)c1O
The growth inhibition of the first is lower: -26.9% for the first, 9.55% for the second.

First: N#Cc1c2c([nH]c(=O)c1C#N)CCCC2
Second: CN(C)c1ccc(-c2c(C#N)c(N)[nH]c(=S)c2C#N)cc1
The growth inhibition of the first is lower: -8.75% for the first, 16.9% for the second.

Compared with `O=C(O)CC1C(=O)OC2C3COC(=O)c4cc(O)c(O)c(O)c4-c4c(cc(O)c(O)c4O)C(=O)OC2C(OC(=O)c2cc(O)c(O)c4c2C1C(O)C(=O)O4)C(OC(=O)c1cc(O)c(O)c(O)c1)O3` (centres undefined), `CC(C)CCCC(C)[C@H]1CC[C@H]2[C@@H]3CC[C@H]4C[C@@H](CCC=C(c5cc(Cl)c(O)c(C(=O)OC(C)C)c5)c5cc(Cl)c(O)c(C(=O)OC(C)C)c5)CC[C@]4(C)[C@H]3CC[C@]12C` (some centres undefined) is lower in growth inhibition: 35.5% for the first, 11.5% for the second.

Compared with `CC1NC(C)SC(C)S1` (centres undefined), `CCCCOS(=O)OCCCC` is higher in growth inhibition: -0.7% for the first, 0.15% for the second.

First: O=c1[nH]c2ccccc2c(=O)n1CCCN1CCN(c2cccc(Cl)c2)CC1
Second: Cc1c(C)c(C)c(CNNC(=S)Nc2ccc(S(=O)(=O)N3CCCCC3)cc2)c(C)c1C
The growth inhibition of the first is higher: 15.8% for the first, 6.4% for the second.

First: CCCOC(=O)CCCC1=NC2=CC=CC3=NC(C)=NC(=N1)N23
Second: CCCCOC(OCCCC)C(OCCCC)OCCCC
The growth inhibition of the first is lower: -38.1% for the first, 16.4% for the second.

Going from `NC(=O)C1=CNCCC1` to `O=C(OCc1ccccc1C1CSCSC1)c1cc(C(=O)OCc2ccccc2C2CSCSC2)c(C(=O)OCc2ccccc2C2CSCSC2)cc1C(=O)OCc1ccccc1C1CSCSC1`, the growth inhibition falls from 10.7% to 6.1%.

Assay: NCI Yeast Anticancer Drug Screen. Data for the mlh1 rad18 strain (AID 175)
Conditions: S. cerevisiae mlh1 rad18 strain growth inhibition; at 50.0 µM; stronger effect = higher value
Method in brief: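 Yeast w/ defined DNA-repair lesions; compound exposure; growth vs vehicle controls → % inhibition.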

Going from `O=C(O)/C=C/C(=O)Nc1ccc(Cl)cc1C(=O)c1ccccc1` to `O=C(/C=C\c1ccc([N+](=O)[O-])cc1)c1ccccc1`, the growth inhibition falls from 20.8% to -16.2%.

First: c1ccc(CNCCN(Cc2ccccc2)Cc2ccccc2)cc1
Second: CCN(C(=O)c1ccc([N+](=O)[O-])cc1)C(c1ccccc1)P(=O)(c1ccccc1)c1ccccc1 (centres undefined)
The growth inhibition of the first is higher: 25.7% for the first, 1.45% for the second.

Compared with `COc1ccc(OC)c(C(C)=O)c1`, `COc1ccc(/C=N\S(=O)(=O)c2ccc(OC)cc2)cc1` is higher in growth inhibition: -29.4% for the first, 0.5% for the second.

Going from `CCO/C(C)=C(/C(C)=O)C(=O)NC1CCCCC1` to `CCOC(=O)/C(CC)=N\O`, the growth inhibition rises from -11.2% to 19.2%.

Going from `Fc1ccc(-c2cc(-c3ccc(F)cc3)cc(-c3ccc(F)cc3)c2)cc1` to `Cc1[nH]n(C(=O)c2ccc(Cl)cc2)c(=O)c1/C=C1\C(O)=CC(=O)c2ccccc21`, the growth inhibition rises from 10.4% to 16.9%.

Going from `O=[N+]([O-])c1ccc(C2ON2C2CCCCC2)cc1` (centres undefined) to `N=c1oc2ccc([N+](=O)[O-])cc2cc1C(=O)NCc1ccccc1`, the growth inhibition falls from 5.3% to -71.8%.

Going from `NCc1ccccc1F` to `CC(O)CN1c2ccccc2Sc2ccc(Cl)cc21` (centres undefined), the growth inhibition rises from 4.15% to 12.8%.

Going from `NC(CCC(=O)NC(CSCNC(=O)Nc1ccc(Cl)cc1)C(=O)NCC(=O)O)C(=O)O` (centres undefined) to `NC(CCCC(N)C(=O)c1ccccc1)C(=O)c1ccccc1` (centres undefined), the growth inhibition falls from 15.9% to 3.35%.

Going from `O=C(O)CCNCCCCNCCC(=O)O` to `NCCCNCCCCNC(=O)C(O)NC(=O)CC(O)CCCCN=C(N)N` (centres undefined), the growth inhibition falls from -22.3% to -24.1%.

First: O=C(N/N=C\c1cccnc1)Nc1ccc(N=Nc2ccccc2)cc1
Second: O=C1OC(/C=C/c2ccccc2)=NC/1=C\C=C\c1ccccc1
The growth inhibition of the first is higher: 23.1% for the first, -1.65% for the second.

Going from `CCOC(OCC)C(O)c1ccccc1` (centres undefined) to `O=C(CCC(O)c1ccccc1)c1ccccc1` (centres undefined), the growth inhibition rises from -11% to 2.35%.

First: COC(=O)CC1(CC(=O)O)SCCS1
Second: COC(=O)C1=C(C)N(NC(N)=O)C2(N)N(NC(N)=O)C(C)=C(C(=O)OC)C12C#N (centres undefined)
The growth inhibition of the first is higher: -8.25% for the first, -16.4% for the second.

First: Cc1cc2nc(NN)[nH]c2cc1C
Second: Cc1cc(C)c(S(=O)(=O)c2cccs2)c(C)c1
The growth inhibition of the first is higher: 22.1% for the first, -2.8% for the second.

First: CSc1nc(NC2OCC(O)C(O)C2O)cc(=O)n1C (centres undefined)
Second: COc1cc(CNc2nc3ccccc3n2Cc2ccccc2)cc(CN2CCOCC2)c1O
The growth inhibition of the first is lower: -2.95% for the first, 7.55% for the second.

First: N#Cc1c2c([nH]c(=O)c1C#N)CCCC2
Second: CN(C)c1ccc(-c2c(C#N)c(N)[nH]c(=S)c2C#N)cc1
The growth inhibition of the first is lower: -23.1% for the first, 3.45% for the second.

Going from `O=C(O)CC1C(=O)OC2C3COC(=O)c4cc(O)c(O)c(O)c4-c4c(cc(O)c(O)c4O)C(=O)OC2C(OC(=O)c2cc(O)c(O)c4c2C1C(O)C(=O)O4)C(OC(=O)c1cc(O)c(O)c(O)c1)O3` (centres undefined) to `CC(C)CCCC(C)[C@H]1CC[C@H]2[C@@H]3CC[C@H]4C[C@@H](CCC=C(c5cc(Cl)c(O)c(C(=O)OC(C)C)c5)c5cc(Cl)c(O)c(C(=O)OC(C)C)c5)CC[C@]4(C)[C@H]3CC[C@]12C` (some centres undefined), the growth inhibition falls from -6.15% to -32.5%.

First: CC1NC(C)SC(C)S1 (centres undefined)
Second: CCCCOS(=O)OCCCC
The growth inhibition of the first is higher: 36.8% for the first, -14.8% for the second.

First: O=c1[nH]c2ccccc2c(=O)n1CCCN1CCN(c2cccc(Cl)c2)CC1
Second: Cc1c(C)c(C)c(CNNC(=S)Nc2ccc(S(=O)(=O)N3CCCCC3)cc2)c(C)c1C
The growth inhibition of the first is higher: 14.8% for the first, 7.6% for the second.

Compared with `CCCOC(=O)CCCC1=NC2=CC=CC3=NC(C)=NC(=N1)N23`, `CCCCOC(OCCCC)C(OCCCC)OCCCC` is higher in growth inhibition: -7.45% for the first, 38% for the second.

Going from `NC(=O)C1=CNCCC1` to `O=C(OCc1ccccc1C1CSCSC1)c1cc(C(=O)OCc2ccccc2C2CSCSC2)c(C(=O)OCc2ccccc2C2CSCSC2)cc1C(=O)OCc1ccccc1C1CSCSC1`, the growth inhibition falls from 14.7% to -8.8%.
